Reference: PubChem BioAssay (NCI)
Compounds without any hit were thinned out: in the full panel of roughly 79,000, 15% have a hit. The source made the active and inactive calls. Rule as the data show it: active = growth inhibition above about 70%; inactive = the rest.

How the values were obtained:
[1] = NCI Yeast Anticancer Drug Screen. Data for the mec2-1 strain (AID 157); conditions: S. cerevisiae mec2-1 strain, stronger effect = higher value
Method in brief: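 Vehicle-treated cultures served as reference for growth inhibition of compound-exposed mec2-1 yeast.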

[2] = NCI Yeast Anticancer Drug Screen. Data for the rad14 strain (AID 159);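 also: 0% = growth of vehicle-treated control cultures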; conditions: S. cerevisiae rad14 strain growth inhibition, stronger effect = higher value
Method in brief: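 Growth inhibition vs vehicle controls; genetically altered yeast strain (DNA damage repair defect) treated with test compounds.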

[3] = NCI Yeast Anticancer Drug Screen. Data for the sgs1 mgt1 strain (AID 161);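 also: 0% = growth of cultures given vehicle only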; conditions: S. cerevisiae sgs1 mgt1 strain, stronger effect = higher value
Method in brief: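 Inhibition of yeast growth, normalised to vehicle-treated controls, is reported for a strain bearing genetic alterations in DNA damage repair.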

[4] = NCI Yeast Anticancer Drug Screen. Data for the cln2 rad14 strain (AID 165);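 also: 0% = growth equal to vehicle treated cultures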; conditions: S. cerevisiae cln2 rad14 strain, stronger effect = higher value
Method in brief: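 Each compound was tested on cln2 rad14 yeast. Inhibition of growth was calculated against vehicle-exposed controls.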

[5] = NCI Yeast Anticancer Drug Screen. Data for the bub3 strain (AID 167); conditions: S. cerevisiae bub3 mutant strain, stronger effect = higher value
Method in brief: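 Readout: yeast growth inhibition, expressed relative to vehicle-only wells. The test organism is a mutant strain from a panel with lesions in DNA repair or checkpoint genes.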

[6] = NCI Yeast Anticancer Drug Screen. Data for the wt2 strain (AID 169);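 also: 0% = growth of vehicle-treated yeast cultures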; conditions: S. cerevisiae wt2 strain growth inhibition, stronger effect = higher value
Method in brief: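 Inhibition of yeast growth was determined after compound treatment, normalised to controls receiving only vehicle.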

[7] = NCI Yeast Anticancer Drug Screen. Data for the mlh1 strain (AID 171);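 also: 0% = growth of vehicle-treated control cultures of the same strain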; conditions: S. cerevisiae mlh1 strain growth inhibition, stronger effect = higher value
Method in brief: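 Vehicle-normalised growth inhibition of a repair- or checkpoint-altered yeast strain following compound treatment.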

[8] = NCI Yeast Anticancer Drug Screen. Data for the sgs1 strain (AID 173);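 also: 0% = growth of vehicle-only control cultures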; conditions: S. cerevisiae sgs1 mutant, stronger effect = higher value
Method in brief: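 Screen format: yeast with repair or checkpoint alterations, compound exposure, growth read relative to vehicle.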

[9] = NCI Yeast Anticancer Drug Screen. Data for the mlh1 rad18 strain (AID 175); conditions: S. cerevisiae mlh1 rad18 strain growth inhibition, stronger effect = higher value
Method in brief: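 Vehicle-treated cultures served as the reference for growth inhibition in a yeast strain carrying DNA damage repair alterations exposed to each compound.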

[10] = NCI Yeast Anticancer Drug Screen. Data for the rad50EPP+ strain (AID 151);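 also: 0% = growth of vehicle-treated control cultures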; conditions: S. cerevisiae rad50 mutant strain, stronger effect = higher value
Method in brief: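 In this screen, rad50EPP+ yeast were exposed to compounds. Growth inhibition was scored against vehicle-treated controls.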

[11] = NCI Yeast Anticancer Drug Screen. Data for the mgt1 strain (AID 153); conditions: S. cerevisiae mgt1 mutant growth inhibition, stronger effect = higher value
Method in brief: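 mgt1 strain exposed; growth vs vehicle control recorded as inhibition.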

[12] = NCI Yeast Anticancer Drug Screen. Data for the rad50 strain (AID 155);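 also: 0% = growth of vehicle-only cultures of the same strain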; conditions: S. cerevisiae rad50 strain growth inhibition, stronger effect = higher value
Method in brief: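 Readout: growth inhibition relative to vehicle-treated cultures. Compound exposure was carried out in a genetically defined yeast strain deficient in DNA damage repair.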

[13] = NCI Yeast Anticancer Drug Screen. Data for the CLN2oe strain (AID 163);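 also: 0% = growth of vehicle-only control cultures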; conditions: S. cerevisiae CLN2oe strain, stronger effect = higher value
Method in brief: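 Inhibition relative to vehicle-treated yeast is reported. Cells: strain with genetic alteration in cell-cycle control, grown with compound.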

[14] = NCI Yeast Anticancer Drug Screen. Data for the rad18 strain (AID 177); conditions: S. cerevisiae rad18 mutant growth inhibition, stronger effect = higher value
Method in brief: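 Test articles were incubated with altered yeast defective in DNA damage repair. Results are given as inhibition of growth versus vehicle.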

[15] = at 5.0 µM (retest, dose inferred, filed as 0.5)
[16] = at 50.0 µM (retest, dose inferred, filed as 5.0)

Measured: growth inhibition

CCCCCCCCCC/C=C\C(=O)O
active: [1]; at 100.0 µM 95% | [2]; at 100.0 µM 98% | [3]; at 50.0 µM 88.5% | [4]; [16] 73% | [5]; [16] 73% | [5]; at 50.0 µM 85.8% | [5]; at 100.0 µM 97% | [6]; at 100.0 µM 97% | [7]; at 100.0 µM 97% | [8]; at 100.0 µM 98% | [9]; at 50.0 µM 73.8%
inactive: [2]; at 1.2 µM -3% | [2]; at 3.7 µM -5% | [2]; at 11.0 µM -1% | [2]; at 33.0 µM 38% | [3]; [15] -18% | [3]; [16] 58% | [4]; [15] 67% | [4]; at 50.0 µM 46.5% | [5]; at 1.2 µM -6% | [5]; at 3.7 µM -15% | [5]; [15] -7% | [5]; at 11.0 µM -29% | [5]; at 33.0 µM -10% | [6]; at 1.2 µM -14% | [6]; at 3.7 µM -15% | [6]; at 11.0 µM -18% | [6]; at 33.0 µM -7% | [7]; at 1.2 µM -10% | [7]; at 3.7 µM -4% | [7]; at 11.0 µM -20% | [7]; at 33.0 µM 10% | [8]; at 1.2 µM -7% | [8]; at 3.7 µM -5% | [8]; at 11.0 µM -9% | [8]; at 33.0 µM 19% | [9]; [15] 37% | [9]; [16] 69%

N#CSc1ccc(S(N)(=O)=O)cc1
active: [12]; [16] 97% | [12]; at 100.0 µM 73% | [1]; [16] 95% | [3]; [16] 85% | [4]; [16] 82% | [5]; [16] 86% | [5]; at 50.0 µM 75.8% | [5]; at 100.0 µM 79% | [9]; [16] 98% | [14]; at 100.0 µM 81%
inactive: [10]; at 1.2 µM -67% | [10]; at 3.7 µM -50% | [10]; at 11.0 µM -91% | [10]; at 33.0 µM -86% | [10]; at 100.0 µM -14% | [11]; at 1.2 µM -81% | [11]; at 3.7 µM -91% | [11]; at 11.0 µM -44% | [11]; at 33.0 µM -62% | [11]; at 100.0 µM 46% | [12]; at 1.2 µM -55% | [12]; at 3.7 µM -39% | [12]; [15] 51% | [12]; at 11.0 µM -36% | [12]; at 33.0 µM 17% | [12]; at 50.0 µM 56.9% | [1]; at 1.2 µM -84% | [1]; at 3.7 µM -60% | [1]; [15] 51% | [1]; at 11.0 µM -37% | [1]; at 33.0 µM -2% | [1]; at 50.0 µM 47.6% | [1]; at 100.0 µM 63% | [2]; at 1.2 µM -36% | [2]; at 3.7 µM -43% | [2]; at 11.0 µM -51% | [2]; at 33.0 µM -30% | [2]; at 100.0 µM 3% | [3]; [15] 0% | [3]; at 50.0 µM 62.1% | [13]; at 1.2 µM -27% | [13]; at 3.7 µM -13% | [13]; at 11.0 µM 2% | [13]; at 33.0 µM 29% | [13]; at 100.0 µM 66% | [4]; [15] 64% | [4]; at 50.0 µM 41.4% | [5]; at 1.2 µM -23% | [5]; at 3.7 µM -37% | [5]; [15] 5% | [5]; at 11.0 µM -17% | [5]; at 33.0 µM 37% | [6]; at 1.2 µM -48% | [6]; at 3.7 µM -45% | [6]; at 11.0 µM -32% | [6]; at 33.0 µM -25% | [6]; at 100.0 µM 50% | [7]; at 1.2 µM -65% | [7]; at 3.7 µM -44% | [7]; at 11.0 µM -33% | [7]; at 33.0 µM 8% | [7]; at 100.0 µM 64% | [8]; at 1.2 µM -68% | [8]; at 3.7 µM -67% | [8]; at 11.0 µM -21% | [8]; at 33.0 µM 9% | [8]; at 100.0 µM 65% | [9]; [15] 40% | [9]; at 50.0 µM 59.1% | [14]; at 1.2 µM -47% | [14]; at 3.7 µM -45% | [14]; at 11.0 µM -57% | [14]; at 33.0 µM 28%
